From PubChem BioAssay (NCI) come the findings set out here.

This is part of a sample that, as a whole, favours compounds with a hit. Of some 83,000 tested, about 20% had one in any assay.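 For each line, cells grew in 96-well plates with the test compound present at a single concentration for 48 hours.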 A number with no mark means an inactive call. Activity calls are given as the source filed them. The calls were made as follows: active = growth percent below 10; inactive = the rest.

Among the test systems are SK-MEL-2 melanoma; EKVX NSCLC; UO-31 renal; TK-10 renal; ACHN renal; CAKI-1 renal; A498 renal; CCRF-CEM leukemia; MOLT-4 leukemia; SR leukemia; RPMI-8226 leukemia; OVCAR-8 ovarian; OVCAR-5 ovarian; OVCAR-4 ovarian; SK-OV-3 ovarian; IGROV1 ovarian; OVCAR-3 ovarian; HS 578T breast; NCI/ADR-RES ovarian.
Holding throughout (assay): NCI-60 one-dose screen, 48 h (100 = growth as untreated, 0 = no growth, -100 = all killed)
Holding throughout (details): 10 µM unless noted

For the compound `CC(=O)c1cc(C(=O)c2ccc3c(c2)Sc2ccccc2N3)n2ccccc12`, the growth is 20.3% in the assay with SK-MEL-2 melanoma; 41.2% in the assay on EKVX NSCLC; 19.9% in the assay with UO-31 renal; 59.2% with TK-10 renal; 26.2% with ACHN renal; 24.1% in the assay with CAKI-1 renal. For the same compound, the growth with A498 renal was -11.9% (active); with CCRF-CEM leukemia, 5.4% (active); with MOLT-4 leukemia, 13.9%; in the assay with SR leukemia, 9.43% (active); in the assay on RPMI-8226 leukemia, 5.63% (active); with OVCAR-8 ovarian, 6.54% (active). Further, the growth in the assay on OVCAR-5 ovarian is 68.2%; in the assay on OVCAR-4 ovarian it was 40.9%; in the assay on SK-OV-3 ovarian, 9.84% (active); in the assay on IGROV1 ovarian, 15%; in the assay on OVCAR-3 ovarian, -16.8% (active); in the assay with HS 578T breast it was 24.9%. Besides, the growth in the assay on NCI/ADR-RES ovarian is 22.1%.
Regarding `COc1ccc(CN2c3ccccc3Oc3ccccc32)cc1F`, the growth with SK-MEL-2 melanoma was 10%; in the assay with EKVX NSCLC it was 60.7%; in the assay on UO-31 renal it was 53.3%; with TK-10 renal it was 74.2%; in the assay on ACHN renal it was 81%; in the assay with CAKI-1 renal it was 59.3%. For the same compound, the growth in the assay with A498 renal is 54.3%; in the assay on CCRF-CEM leukemia, 66.7%; in the assay on MOLT-4 leukemia, 42%; with SR leukemia, 27.1%; in the assay with RPMI-8226 leukemia it was 61.5%; in the assay with OVCAR-8 ovarian, 64.5%. Further, the growth with OVCAR-5 ovarian was 86.7%; with OVCAR-4 ovarian, 71.7%; in the assay with SK-OV-3 ovarian it was 46.5%; in the assay on IGROV1 ovarian, 52.1%; in the assay with OVCAR-3 ovarian it was 43.1%; in the assay on HS 578T breast, 62.3%. Besides, in the assay on NCI/ADR-RES ovarian, the growth was 41.5%.
In the case of `Cc1ccc2oc(=O)cc(C3c4ccc([nH]4)C(c4cc(=O)oc5ccc(C)cc45)c4ccc([nH]4)C(c4cc(=O)oc5ccc(C)cc45)c4ccc([nH]4)C(c4cc(=O)oc5ccc(C)cc45)c4ccc3[nH]4)c2c1` (stereo not drawn), the growth is -73.1% (active) in the assay on SK-MEL-2 melanoma; -19.3% (active) in the assay with EKVX NSCLC; -24.7% (active) in the assay with UO-31 renal; -22.2% (active) with TK-10 renal; -18.6% (active) with ACHN renal; -13.6% (active) in the assay with CAKI-1 renal. In addition, the growth with A498 renal was -81.1% (active); in the assay on CCRF-CEM leukemia it was -18% (active); in the assay on MOLT-4 leukemia, -22.4% (active); in the assay on SR leukemia, -36.5% (active); in the assay with RPMI-8226 leukemia, -21.3% (active); in the assay with OVCAR-8 ovarian, -47.8% (active). Also, the growth in the assay on OVCAR-5 ovarian is -11.7% (active); in the assay with OVCAR-4 ovarian it was -6.02% (active); with SK-OV-3 ovarian, -30.7% (active); in the assay on IGROV1 ovarian it was -20.1% (active); in the assay on OVCAR-3 ovarian, -65% (active); in the assay with HS 578T breast, -37% (active). Besides, in the assay on NCI/ADR-RES ovarian, the growth was -25% (active).
For `CC/C=C\C/C=C\C[C@H]1C/C=C2/C(=O)C=C[C@@H]2C/C=C\CCC(=O)O1`, the growth in the assay on SK-MEL-2 melanoma is -56.9% (active); in the assay on EKVX NSCLC, 31.4%; in the assay with UO-31 renal, -49.7% (active); in the assay on TK-10 renal, 7.69% (active); in the assay with CAKI-1 renal it was 14.5%; with A498 renal, 20.7%. Besides, the growth in the assay with CCRF-CEM leukemia was -5.47% (active); in the assay on MOLT-4 leukemia it was 2.83% (active); in the assay with SR leukemia, 0.464% (active); in the assay on RPMI-8226 leukemia, -14.6% (active); in the assay with OVCAR-8 ovarian, 7.21% (active); in the assay with OVCAR-5 ovarian, 44.6%. Besides, the growth with OVCAR-4 ovarian is 26.7%; in the assay with SK-OV-3 ovarian, 40.9%; with IGROV1 ovarian, 13.1%; in the assay on OVCAR-3 ovarian it was 2.66% (active); in the assay on HS 578T breast, 43.6%; in the assay on NCI/ADR-RES ovarian, 17.9%.
Regarding `COc1cc(-c2nc(C(=O)NCC(=O)NO)nn2-c2ccc(Cl)cc2)cc(OC)c1OC`, the growth in the assay on SK-MEL-2 melanoma is 95.4%; in the assay with EKVX NSCLC it was 103%; in the assay on UO-31 renal, 83.5%; in the assay with TK-10 renal, 96.9%; in the assay on CAKI-1 renal, 89.3%; with A498 renal, 110%. In addition, the growth in the assay with CCRF-CEM leukemia is 107%; in the assay on MOLT-4 leukemia, 97.4%; with SR leukemia, 84.8%; with RPMI-8226 leukemia, 105%; in the assay with OVCAR-8 ovarian, 98.5%; in the assay with OVCAR-5 ovarian, 93.3%. Moreover, the growth in the assay with OVCAR-4 ovarian was 105%; in the assay on SK-OV-3 ovarian it was 93.3%; with IGROV1 ovarian, 112%; with OVCAR-3 ovarian, 103%; in the assay with HS 578T breast, 85.6%; in the assay with NCI/ADR-RES ovarian, 106%.
Take `CCC#CC[C@H](O)C/C=C1/C(=O)C=C[C@@H]1C/C=C\CCCC(=O)OC`: the growth was -35.8% (active) in the assay with SK-MEL-2 melanoma; 23.7% in the assay with EKVX NSCLC; -65.4% (active) in the assay on UO-31 renal; 2.33% (active) with TK-10 renal; -82.8% (active) in the assay on ACHN renal; -18.3% (active) in the assay on CAKI-1 renal. Moreover, the growth was -8.8% (active) in the assay on CCRF-CEM leukemia; 1.17% (active) in the assay on MOLT-4 leukemia; -8.41% (active) in the assay with SR leukemia; -13.6% (active) in the assay on RPMI-8226 leukemia; 7.14% (active) with OVCAR-8 ovarian; 32.4% with OVCAR-5 ovarian. Further, the growth was 29.1% in the assay with OVCAR-4 ovarian; 35.5% in the assay on SK-OV-3 ovarian; 14% in the assay on IGROV1 ovarian; 12.5% with OVCAR-3 ovarian; 52.6% with HS 578T breast; 14.4% with NCI/ADR-RES ovarian.
`C/C1=C\CC[C@@]2(C)O[C@H]2[C@H]2OC(=O)C(CN3CCN(CC4C(=O)O[C@H]5[C@H]4CC/C(C)=C/CC[C@@]4(C)O[C@@H]54)CC3)[C@@H]2CC1` (stereo partly drawn): the growth is 107% in the assay on SK-MEL-2 melanoma; 96.8% with EKVX NSCLC; 96.7% in the assay on UO-31 renal; 89.7% in the assay on TK-10 renal; 87.1% in the assay on ACHN renal; 94% with CAKI-1 renal. For the same compound, the growth was 114% in the assay on A498 renal; 58% in the assay with CCRF-CEM leukemia; 84.3% in the assay on MOLT-4 leukemia; 66% with SR leukemia; 79% in the assay on RPMI-8226 leukemia; 91.5% with OVCAR-8 ovarian. Moreover, the growth in the assay on OVCAR-5 ovarian was 103%; with OVCAR-4 ovarian, 103%; with SK-OV-3 ovarian, 110%; with IGROV1 ovarian it was 101%; in the assay with OVCAR-3 ovarian it was 79.7%; with HS 578T breast, 98.7%. In the assay on NCI/ADR-RES ovarian, the growth was 101%.
As to `CCOc1ccc(C(C)=O)cc1NC(=O)c1cccc(-c2nnn(CC)n2)c1`, the growth with SK-MEL-2 melanoma was -5.73% (active); with EKVX NSCLC, 54.5%; in the assay on UO-31 renal it was 38.4%; with TK-10 renal, 64.4%; in the assay on ACHN renal, 50.8%; in the assay on CAKI-1 renal, 33.1%. In addition, the growth is -6.01% (active) in the assay with A498 renal; 11.9% in the assay with CCRF-CEM leukemia; 27.8% with MOLT-4 leukemia; 22.4% in the assay on RPMI-8226 leukemia; 34.2% in the assay on OVCAR-8 ovarian; 66.5% with OVCAR-5 ovarian. Also, the growth was 48% in the assay on OVCAR-4 ovarian; 23.8% with SK-OV-3 ovarian; 52.3% with IGROV1 ovarian; 7.08% (active) in the assay with OVCAR-3 ovarian; 25.4% in the assay with HS 578T breast; 25.2% with NCI/ADR-RES ovarian.
